The panel holds about 83,000 compounds, 20% with a hit somewhere; the sample as a whole holds those more often.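 Single-concentration screen, 48 h exposure, 96-well plates. Endpoint: percent growth. Below 10 = active.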 Values without a mark were called inactive. The source made the active and inactive calls.

These results are taken from PubChem BioAssay (NCI).

Test systems include NCI-H23 lung; NCI-H226 lung; NCI-H322M lung; HOP-62 NSCLC; HOP-92 NSCLC; NCI-H522 lung; A549/ATCC NSCLC; 786-0 renal; COLO 205 colon; DU-145 prostate; K-562 leukemia; MALME-3M melanoma; MDA-MB-231 breast; RXF 393 renal; SF-268 CNS; SF-295 CNS; SF-539 CNS; UACC-257 melanoma; M14 melanoma.
Common to all, as to assay: NCI-60 one-dose screen, 48 h (100 = growth as untreated, 0 = no growth, -100 = all killed)
Details in all cases: 10 µM

In the case of `CCCCCCCCCCCCCCCC(=O)N1CCN(C)CC1`, the growth in the assay with NCI-H23 lung was 85.1%; in the assay with NCI-H226 lung it was 106%; in the assay on NCI-H322M lung it was 71.3%; in the assay with HOP-62 NSCLC, 89%; in the assay with HOP-92 NSCLC, 31.7%; with NCI-H522 lung, 17.1%. Further, the growth in the assay on A549/ATCC NSCLC was 95.5%; with 786-0 renal, 86%; in the assay on COLO 205 colon it was 68.6%; in the assay on DU-145 prostate it was 87.2%; in the assay with K-562 leukemia it was 15.9%; with MALME-3M melanoma it was 90.3%. Also, the growth is 54.7% in the assay on MDA-MB-231 breast; 77% in the assay with RXF 393 renal; 73.7% in the assay with SF-268 CNS; 83.7% with SF-295 CNS; 73.9% in the assay on SF-539 CNS; 91.8% in the assay on UACC-257 melanoma. For the same compound, the growth in the assay on M14 melanoma is 80.2%.
As to `O=c1[nH]c(=O)n(C2C[C@@H](O)[C@@H](CO)O2)cc1F` (some centres undefined), the growth with NCI-H23 lung was 15.9%; with NCI-H226 lung, 50.4%; in the assay on NCI-H322M lung, 57.6%; in the assay with HOP-62 NSCLC, 27.7%; in the assay on HOP-92 NSCLC, 38.9%; in the assay with NCI-H522 lung, 20.1%. Besides, the growth was 22.2% with A549/ATCC NSCLC; 8.75% (active) with 786-0 renal; 36.7% with COLO 205 colon; 37% in the assay with DU-145 prostate; 9.63% (active) in the assay on K-562 leukemia; 52.7% with MALME-3M melanoma. Moreover, the growth in the assay on MDA-MB-231 breast was 62.1%; with SF-268 CNS, 24.1%; in the assay with SF-295 CNS, 8.65% (active); with SF-539 CNS it was 5.71% (active); in the assay on UACC-257 melanoma it was 67.8%; in the assay on M14 melanoma, -6.77% (active).
Consider `O=C(NCCCl)c1cc(Cl)cc(Cl)c1`, for which the growth in the assay on NCI-H23 lung was 103%; in the assay with NCI-H226 lung, 102%; with NCI-H322M lung, 98.2%; in the assay on HOP-62 NSCLC, 109%; with HOP-92 NSCLC, 109%; with NCI-H522 lung it was 92.8%. The growth with A549/ATCC NSCLC is 90.7%; with 786-0 renal, 102%; with COLO 205 colon it was 112%; with DU-145 prostate, 111%; in the assay with K-562 leukemia, 101%; in the assay on MALME-3M melanoma it was 97.8%. Moreover, the growth in the assay on MDA-MB-231 breast is 121%; in the assay with RXF 393 renal it was 114%; in the assay with SF-268 CNS, 112%; in the assay with SF-295 CNS it was 92.4%; in the assay on SF-539 CNS, 101%; with UACC-257 melanoma, 91.8%. The growth with M14 melanoma is 116%.
For `COc1cc(OC)cc(N2CCN(C(=O)Nc3nc4cc(F)ccc4nc3OC)CC2)c1`, the growth with NCI-H23 lung was 20.4%; in the assay with NCI-H226 lung it was 43.3%; with NCI-H322M lung it was 29.3%; in the assay on HOP-62 NSCLC, 34.7%; with HOP-92 NSCLC, 39.8%; with NCI-H522 lung it was -3.96% (active). Further, the growth is 19.8% with A549/ATCC NSCLC; 15% with 786-0 renal; -65.4% (active) in the assay on COLO 205 colon; 1% (active) in the assay with DU-145 prostate; 12.8% in the assay with K-562 leukemia; 44.6% in the assay with MALME-3M melanoma. In addition, the growth in the assay on MDA-MB-231 breast is 1.05% (active); in the assay with RXF 393 renal it was 22.1%; with SF-268 CNS, 29.2%; in the assay on SF-295 CNS, 15%; with SF-539 CNS, -12.2% (active); with UACC-257 melanoma it was 72.7%. The growth with M14 melanoma is 1.15% (active).
Turning to `O=C1/C(=C/c2cccs2)CCC/C1=C\c1cccs1`, the growth in the assay with NCI-H23 lung is 81.5%; with NCI-H226 lung it was 80.9%; in the assay with NCI-H322M lung, 85.3%; in the assay on HOP-62 NSCLC it was 96.7%; in the assay with HOP-92 NSCLC, 66%; in the assay with NCI-H522 lung, 76.7%. The growth is 88.4% with A549/ATCC NSCLC; 108% in the assay on 786-0 renal; 117% in the assay on COLO 205 colon; 92.9% with DU-145 prostate; 94.8% in the assay on K-562 leukemia; 91.9% with RXF 393 renal. The growth in the assay with SF-268 CNS is 96.2%; in the assay on SF-295 CNS it was 104%; in the assay on SF-539 CNS, 100%; in the assay with UACC-257 melanoma it was 96.9%; in the assay on M14 melanoma, 87.5%.
For `CCOC(=O)Nc1ccc2c(c1)C(=O)N(CCOC)c1ccccc1O2`, the growth in the assay with NCI-H23 lung is 52%; in the assay on NCI-H226 lung, 77.1%; in the assay with NCI-H322M lung, 43%; with HOP-62 NSCLC, 43%; with HOP-92 NSCLC it was 45%; with NCI-H522 lung, 18.4%. Also, the growth is 44.8% in the assay on A549/ATCC NSCLC; 45.3% in the assay on 786-0 renal; 13% in the assay with COLO 205 colon; 43.8% in the assay on DU-145 prostate; 20.3% with K-562 leukemia; 61.2% with MALME-3M melanoma. In addition, the growth is 62.3% in the assay with MDA-MB-231 breast; 56% in the assay on RXF 393 renal; 56.9% in the assay with SF-268 CNS; 28.8% with SF-295 CNS; 30.3% in the assay with SF-539 CNS; 61.7% in the assay with UACC-257 melanoma. In addition, the growth with M14 melanoma is 19.8%.
`COc1cc(-c2nc3ccc(C)cc3[nH]2)ccc1OCc1nnc(-c2ccc(CC(C)C)cc2)o1`: the growth in the assay on NCI-H23 lung was 93.2%; with NCI-H226 lung, 86.9%; in the assay with NCI-H322M lung it was 97.2%; with HOP-62 NSCLC it was 90.6%; with HOP-92 NSCLC it was 79.4%; with NCI-H522 lung, 97.4%. Besides, the growth in the assay with A549/ATCC NSCLC is 93.5%; with 786-0 renal, 90%; in the assay with COLO 205 colon, 103%; in the assay on DU-145 prostate, 101%; in the assay with K-562 leukemia, 46%; in the assay with MALME-3M melanoma, 98%. The growth is 88.9% in the assay on MDA-MB-231 breast; 71.3% in the assay on RXF 393 renal; 105% in the assay on SF-268 CNS; 96.3% in the assay on SF-295 CNS; 91.7% with SF-539 CNS; 96.8% with UACC-257 melanoma. In addition, in the assay with M14 melanoma, the growth was 104%.
For `COc1ccc(-c2nc(-c3nc4ccc(OC)cc4[nH]3)c3ccccn23)cc1`, the growth in the assay on NCI-H23 lung was 90.5%; in the assay with NCI-H226 lung, 75.1%; in the assay on NCI-H322M lung it was 65%; with HOP-62 NSCLC, 63%; in the assay on HOP-92 NSCLC it was 13.9%; with NCI-H522 lung, 62.8%. The growth is 48% in the assay on A549/ATCC NSCLC; 84.4% in the assay on 786-0 renal; 95.1% in the assay on COLO 205 colon; 71.9% in the assay on DU-145 prostate; 25.5% in the assay on K-562 leukemia; 104% with MALME-3M melanoma. The growth in the assay on MDA-MB-231 breast is 83%; with RXF 393 renal it was 75.7%; in the assay with SF-268 CNS, 57.5%; with SF-295 CNS, 52%; in the assay with SF-539 CNS it was 90.2%; in the assay on UACC-257 melanoma, 92.9%. For the same compound, the growth in the assay with M14 melanoma was 77.5%.
